According to article PMC7862700, “An all-to-all approach to the identification of sequence-specific readers for epigenetic DNA modifications on cytosine”:

Legend:
Assay in all cases: DAPPL (digital affinity profiling via proximity ligation, sequencing); 10 mM Tris-HCl pH 7.5, 50 mM NaCl, 1 mM DTT, 4% glycerol, room temperature, 30 min; GST-TFs on glutathione beads, 16-mer random dsDNA library, 0.1% formaldehyde crosslink after washing; high values mean tight binding
Conditions in all cases: protein: recombinant; tags: N-terminal GST; dsDNA, one strand shown
FLI1 = molecular target: T1, FLI1 (Homo sapiens, UniProt Q01543 1-452)
T1 sequence: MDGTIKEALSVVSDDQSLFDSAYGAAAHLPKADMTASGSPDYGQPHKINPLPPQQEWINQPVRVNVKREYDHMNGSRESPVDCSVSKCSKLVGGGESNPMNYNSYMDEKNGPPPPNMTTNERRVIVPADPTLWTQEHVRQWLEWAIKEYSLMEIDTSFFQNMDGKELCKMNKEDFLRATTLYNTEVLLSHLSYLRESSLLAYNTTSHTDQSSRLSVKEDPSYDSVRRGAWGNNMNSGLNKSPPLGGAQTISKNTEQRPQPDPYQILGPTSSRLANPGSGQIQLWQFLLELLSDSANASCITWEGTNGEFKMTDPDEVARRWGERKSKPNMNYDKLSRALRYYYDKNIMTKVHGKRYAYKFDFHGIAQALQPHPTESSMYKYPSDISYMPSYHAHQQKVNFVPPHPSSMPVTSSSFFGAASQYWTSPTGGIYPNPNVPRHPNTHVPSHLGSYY
Procedure, shortened: (§1)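 Sequencing on an Illumina NextSeq500 followed washing, crosslinking with 0.1% formaldehyde, proximity ligation (BsaI/T4 ligase, 1 h, 37 °C) and PCR amplification of pools that had been incubated for 30 min at room temperature with 200 nmole of a random double-stranded 16-mer DNA library in Tris/NaCl/DTT/glycerol buffer. Each pool held DNA-barcoded human transcription factors, expressed in yeast as GST fusions and captured on glutathione beads, plus a tag-only sample. Binding signal is a hexamer's read frequency for a factor divided by its frequency in the tag-only sample.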

GABPA = molecular target: T2, GABPA (Homo sapiens, UniProt Q06546 1-454)
T2 sequence: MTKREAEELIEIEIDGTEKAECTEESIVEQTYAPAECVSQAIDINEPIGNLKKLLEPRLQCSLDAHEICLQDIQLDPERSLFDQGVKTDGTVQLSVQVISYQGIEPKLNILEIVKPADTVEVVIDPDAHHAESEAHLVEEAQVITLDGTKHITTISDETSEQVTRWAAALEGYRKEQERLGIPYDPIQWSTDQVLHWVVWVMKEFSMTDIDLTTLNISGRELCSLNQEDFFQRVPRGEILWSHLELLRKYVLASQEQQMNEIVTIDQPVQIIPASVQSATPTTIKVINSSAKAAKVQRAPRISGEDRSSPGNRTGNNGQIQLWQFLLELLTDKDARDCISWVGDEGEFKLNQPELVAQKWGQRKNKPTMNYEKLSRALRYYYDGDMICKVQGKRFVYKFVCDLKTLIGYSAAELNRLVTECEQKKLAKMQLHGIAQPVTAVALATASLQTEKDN
Procedure, shortened: as §1

ERG = molecular target: T3, ERG (Homo sapiens, UniProt P11308 1-479)
T3 sequence: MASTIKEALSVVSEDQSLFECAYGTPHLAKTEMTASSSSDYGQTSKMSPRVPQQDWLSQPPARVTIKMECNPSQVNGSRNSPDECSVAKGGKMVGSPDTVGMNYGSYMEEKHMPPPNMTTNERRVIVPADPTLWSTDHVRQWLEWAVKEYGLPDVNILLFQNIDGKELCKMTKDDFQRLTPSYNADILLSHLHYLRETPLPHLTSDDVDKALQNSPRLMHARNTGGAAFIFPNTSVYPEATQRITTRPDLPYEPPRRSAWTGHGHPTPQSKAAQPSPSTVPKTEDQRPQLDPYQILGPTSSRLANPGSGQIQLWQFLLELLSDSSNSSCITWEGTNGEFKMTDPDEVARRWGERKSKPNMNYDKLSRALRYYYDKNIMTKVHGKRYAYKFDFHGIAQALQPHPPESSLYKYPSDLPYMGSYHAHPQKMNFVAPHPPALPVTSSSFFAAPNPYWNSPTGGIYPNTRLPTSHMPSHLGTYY
Procedure, shortened: as §1

EHF = molecular target: T4, EHF (Homo sapiens, UniProt Q9NZC4 1-300)
T4 sequence: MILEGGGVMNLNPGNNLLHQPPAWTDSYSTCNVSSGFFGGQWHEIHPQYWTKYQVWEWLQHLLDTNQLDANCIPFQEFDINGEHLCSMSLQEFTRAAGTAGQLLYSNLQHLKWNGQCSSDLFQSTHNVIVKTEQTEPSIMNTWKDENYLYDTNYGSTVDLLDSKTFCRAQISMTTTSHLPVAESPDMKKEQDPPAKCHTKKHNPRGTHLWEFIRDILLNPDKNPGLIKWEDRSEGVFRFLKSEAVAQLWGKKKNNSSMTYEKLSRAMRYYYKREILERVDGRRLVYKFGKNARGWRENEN
Procedure, shortened: as §1

SPI1 = SPI1 (Homo sapiens, UniProt P17947 1-270)
Procedure, shortened: as §1

ELK3 = molecular target: T5, ELK3 (Homo sapiens, UniProt P41970 1-407)
T5 sequence: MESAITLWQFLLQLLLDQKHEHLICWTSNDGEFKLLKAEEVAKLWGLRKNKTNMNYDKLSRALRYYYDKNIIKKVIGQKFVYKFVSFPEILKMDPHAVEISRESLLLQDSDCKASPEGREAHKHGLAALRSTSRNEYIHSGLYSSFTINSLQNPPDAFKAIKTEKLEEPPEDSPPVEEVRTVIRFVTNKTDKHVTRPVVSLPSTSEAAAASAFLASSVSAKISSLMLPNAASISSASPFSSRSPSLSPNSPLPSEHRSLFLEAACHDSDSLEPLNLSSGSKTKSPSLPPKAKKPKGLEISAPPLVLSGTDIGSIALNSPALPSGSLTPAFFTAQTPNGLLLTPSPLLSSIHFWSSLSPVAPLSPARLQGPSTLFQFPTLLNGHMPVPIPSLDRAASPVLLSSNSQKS
Procedure, shortened: as §1

FEV = molecular target: T6, FEV (Homo sapiens, UniProt Q99581 1-238)
T6 sequence: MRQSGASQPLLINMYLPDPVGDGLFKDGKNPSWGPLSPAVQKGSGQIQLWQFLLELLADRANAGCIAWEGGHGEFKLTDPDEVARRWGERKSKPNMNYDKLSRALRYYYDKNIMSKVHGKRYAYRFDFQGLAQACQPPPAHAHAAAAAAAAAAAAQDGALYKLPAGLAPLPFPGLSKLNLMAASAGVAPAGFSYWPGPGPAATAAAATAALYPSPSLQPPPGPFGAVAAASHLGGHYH
Procedure, shortened: as §1

SPIC = molecular target: T7, SPIC (Homo sapiens, UniProt Q8N5J4 1-248)
T7 sequence: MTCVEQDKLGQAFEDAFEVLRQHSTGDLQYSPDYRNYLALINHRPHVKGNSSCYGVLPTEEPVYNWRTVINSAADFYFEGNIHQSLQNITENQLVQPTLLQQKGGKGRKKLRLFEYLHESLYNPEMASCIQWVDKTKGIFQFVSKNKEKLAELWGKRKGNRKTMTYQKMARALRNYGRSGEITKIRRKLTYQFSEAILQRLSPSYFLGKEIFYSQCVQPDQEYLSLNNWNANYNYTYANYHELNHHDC
Procedure, shortened: as §1

ETV2 = molecular target: T8, ETV2 (Homo sapiens, UniProt O00321 1-342)
T8 sequence: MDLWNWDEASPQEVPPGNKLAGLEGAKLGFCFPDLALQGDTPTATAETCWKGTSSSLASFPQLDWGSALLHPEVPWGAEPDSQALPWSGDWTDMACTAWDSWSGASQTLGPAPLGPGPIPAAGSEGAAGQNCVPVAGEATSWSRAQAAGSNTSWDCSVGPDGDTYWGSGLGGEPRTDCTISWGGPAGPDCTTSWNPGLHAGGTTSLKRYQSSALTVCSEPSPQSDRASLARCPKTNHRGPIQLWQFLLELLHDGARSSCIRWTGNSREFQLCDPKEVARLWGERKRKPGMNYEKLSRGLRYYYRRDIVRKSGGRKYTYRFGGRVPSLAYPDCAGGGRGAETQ
Procedure, shortened: as §1

ETV1 = ETV1 (Homo sapiens, UniProt P50549 1-477)
ETV1, sequence (P50549 whole entry): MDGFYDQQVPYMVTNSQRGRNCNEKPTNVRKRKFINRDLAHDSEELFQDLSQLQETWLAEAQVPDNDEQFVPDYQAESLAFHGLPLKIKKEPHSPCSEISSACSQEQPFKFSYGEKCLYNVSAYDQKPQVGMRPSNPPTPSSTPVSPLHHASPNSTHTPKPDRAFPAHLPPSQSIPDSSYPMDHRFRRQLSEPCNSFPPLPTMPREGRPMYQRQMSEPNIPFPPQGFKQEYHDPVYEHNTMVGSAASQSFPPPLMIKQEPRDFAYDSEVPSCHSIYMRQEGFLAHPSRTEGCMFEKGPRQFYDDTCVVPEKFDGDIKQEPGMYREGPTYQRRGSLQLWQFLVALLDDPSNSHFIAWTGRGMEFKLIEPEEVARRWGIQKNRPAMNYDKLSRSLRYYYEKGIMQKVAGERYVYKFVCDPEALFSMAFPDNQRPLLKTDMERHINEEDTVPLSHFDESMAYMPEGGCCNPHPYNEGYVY
Procedure, shortened: as §1

ERF = molecular target: T9, ERF (Homo sapiens, UniProt P50548 1-548)
T9 sequence: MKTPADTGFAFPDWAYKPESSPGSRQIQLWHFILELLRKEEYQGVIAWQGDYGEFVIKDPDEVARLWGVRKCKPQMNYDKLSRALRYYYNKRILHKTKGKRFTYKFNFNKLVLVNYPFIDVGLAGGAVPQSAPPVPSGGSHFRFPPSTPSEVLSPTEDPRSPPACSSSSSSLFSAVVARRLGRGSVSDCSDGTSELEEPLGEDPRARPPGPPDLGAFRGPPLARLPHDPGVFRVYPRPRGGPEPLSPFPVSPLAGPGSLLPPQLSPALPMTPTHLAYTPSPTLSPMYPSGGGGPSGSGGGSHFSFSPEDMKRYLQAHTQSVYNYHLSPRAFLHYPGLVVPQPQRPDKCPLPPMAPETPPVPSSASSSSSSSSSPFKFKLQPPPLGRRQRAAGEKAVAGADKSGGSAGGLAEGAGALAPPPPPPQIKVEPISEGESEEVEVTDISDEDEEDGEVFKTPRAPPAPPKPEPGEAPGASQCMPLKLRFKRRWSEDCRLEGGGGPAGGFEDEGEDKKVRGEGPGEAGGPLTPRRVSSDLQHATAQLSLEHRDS
Procedure, shortened: as §1

ETS2 = molecular target: T10, ETS2 (Homo sapiens, UniProt P15036 1-469)
T10 sequence: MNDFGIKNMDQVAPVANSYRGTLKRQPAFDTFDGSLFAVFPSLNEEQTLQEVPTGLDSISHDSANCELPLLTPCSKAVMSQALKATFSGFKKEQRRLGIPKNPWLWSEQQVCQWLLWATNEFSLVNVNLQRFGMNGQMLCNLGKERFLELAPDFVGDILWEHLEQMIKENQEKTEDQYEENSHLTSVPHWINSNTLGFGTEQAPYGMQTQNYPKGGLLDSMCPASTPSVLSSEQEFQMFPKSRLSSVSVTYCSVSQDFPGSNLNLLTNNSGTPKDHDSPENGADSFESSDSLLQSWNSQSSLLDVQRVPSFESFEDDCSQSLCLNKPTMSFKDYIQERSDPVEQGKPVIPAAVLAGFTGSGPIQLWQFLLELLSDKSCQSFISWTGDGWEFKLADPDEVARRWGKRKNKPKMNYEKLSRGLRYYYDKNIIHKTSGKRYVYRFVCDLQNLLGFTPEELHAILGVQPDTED
Procedure, shortened: as §1

SPDEF = molecular target: T11, SPDEF (Homo sapiens, UniProt O95238 1-335)
T11 sequence: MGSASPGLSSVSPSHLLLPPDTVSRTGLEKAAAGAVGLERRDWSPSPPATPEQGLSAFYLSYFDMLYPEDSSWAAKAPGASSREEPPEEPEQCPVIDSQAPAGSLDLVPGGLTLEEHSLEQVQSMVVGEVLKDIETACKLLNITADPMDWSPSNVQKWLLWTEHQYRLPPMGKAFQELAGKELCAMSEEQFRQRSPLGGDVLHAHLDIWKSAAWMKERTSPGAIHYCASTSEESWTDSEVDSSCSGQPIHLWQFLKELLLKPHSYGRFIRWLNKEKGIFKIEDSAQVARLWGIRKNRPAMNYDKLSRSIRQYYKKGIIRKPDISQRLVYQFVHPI
Procedure, shortened: as §1

GTCGAC
binding signal (FLI1): 1.04 fold enrichment (6-mer frequency, TF over GST control) | binding signal (GABPA): 1.02 fold enrichment (6-mer frequency, TF over GST control) | binding signal (ERG): 1.07 fold enrichment (6-mer frequency, TF over GST control) | binding signal (EHF): 1.01 fold enrichment (6-mer frequency, TF over GST control) | binding signal (SPI1): 1.08 fold enrichment (6-mer frequency, TF over GST control) | binding signal (ELK3): 1.06 fold enrichment (6-mer frequency, TF over GST control) | binding signal (FEV): 1.02 fold enrichment (6-mer frequency, TF over GST control) | binding signal (SPIC): 1.07 fold enrichment (6-mer frequency, TF over GST control) | binding signal (ETV2): 1.02 fold enrichment (6-mer frequency, TF over GST control) | binding signal (ETV1): 1 fold enrichment (6-mer frequency, TF over GST control) | binding signal (ERF): 1.07 fold enrichment (6-mer frequency, TF over GST control) | binding signal (ETS2): 1.04 fold enrichment (6-mer frequency, TF over GST control) | binding signal (SPDEF): 1.06 fold enrichment (6-mer frequency, TF over GST control)
